Out of some 68,000 compounds screened, about 2,700 (4%) showed an effect of 50% or more. The full list was thinned out, with strong results kept by preference.

In this experiment the test system is Plasmodium berghei. Briefly: Screen against P. berghei liver stage (PbLuc), transformed with Luciferase, at 2uM. The class given is functional, HepG2. The note with it: tested at 2 uM.
`CCN1CCn2c(C)cnc2C12CCN(C(=O)NCC(C)C)CC2`: the INHIBITION amounted to -29.74%.
Then `CN(Cc1ccon1)C(=O)C1CC(=O)N(Cc2ccncc2)C1` (configuration not stated), with 15.96%; and `CCOc1cccc2c1OCC(=O)N(c1ccc(N(C)C)cc1)C2`, with 43.74%.
Consider `CN(C)C(=O)CN1C[C@H]2CCN(Cc3ccccc3)CC[C@H]2S1(=O)=O`, for which the INHIBITION came to -10.78%.
Then `COCCC(=O)N1CCCC1c1nc(O)cc(C(C)C)n1` (configuration not stated), with -1.69%.
Consider `Cc1nn(C)c(N2CCOCC2)c1CNC1CCN(C2CC2)CC1`, for which the INHIBITION is reported as 24.65%.
`O=C1CCCN1Cc1nnn2c1CN(c1ncccn1)CCC2`: the INHIBITION is 1.48%.
Consider `OC1(CNC2CCN(c3ccccn3)CC2)CCc2ccccc21` (configuration not stated), for which the INHIBITION is 29.13%.
For `COCCOCC(=O)NC1CCN(c2ccccn2)CC1`, the INHIBITION was -1.01%.
The same measure for `CC(=O)N(Cc1ncc(C)o1)C1CCN(Cc2noc(C)n2)C1` (configuration not stated): 71.13%.
On to `Cc1cc(CN2CCN(c3ccc4nncn4n3)C(C)C2)no1` (configuration not stated), for which the INHIBITION is recorded as -54.33%.
`CS(=O)(=O)N1CCOCC2(CCN(Cc3ccc[nH]3)CC2)C1`: the INHIBITION was -14.21%.
In the case of `COC(=O)CNC(=O)CSCc1nc(O)c2cc(C)sc2n1`, the INHIBITION turned out to be -2.99%.
As for `COc1cccc(CNCc2c(C)nn(C)c2N(C)C)c1`, the INHIBITION was found to be -32.89%.
Regarding `Cc1oc(-c2ccsc2)nc1CN1CCCC(c2ccnn2C)C1` (configuration not stated), the INHIBITION was 13.88%.
Then `CC(C)(C)C(=O)N1CCCC1(C(=O)N1CCCC1)c1cnccn1` (configuration not stated), with 33.56%; and `Cc1ccc(C)c(OCc2cc(C(=O)N(C)Cc3cnn(C)c3)no2)c1`, with 28.17%.
With `COCC(=O)N1CCN(C(C)C(=O)NC(C)C)CC1` (configuration not stated), the INHIBITION was determined as 61.91%.
For the compound `COCc1cnc2n1CCN(C(=O)C1=CCCC1)C2C` (configuration not stated), the INHIBITION is listed as 53.46%.
For `C[C@@H]1CN(S(=O)(=O)N2CCCCCC2)C[C@@]1(O)C1CCC1`, the INHIBITION amounted to 6.68%.
`Cn1cccc1C(=O)N1CCc2c(CNS(C)(=O)=O)cncc2C1`: the INHIBITION came out at 6.66%.
Take `Cc1nn(C)c(N2CCOCC2)c1CNCC1CCCN1C` (configuration not stated): the INHIBITION was found to be 53.98%.
In the case of `O=C(c1cnccn1)N1CCCC(Cc2cccc3ncccc23)C1` (configuration not stated), the INHIBITION worked out at -3.58%.
With `CN(C)S(=O)(=O)N1CC[C@]2(C[C@H](OCc3ccccn3)CO2)C1`, the INHIBITION is on record as -51.66%.
Take `O=C(NCCO)c1cc(-c2ccc3c(c2)CCO3)n[nH]1`: the INHIBITION worked out at 51.31%.
Then `CCN(CCO)C(=O)C1CCC(=O)N(Cc2cccc(OC)c2)C1` (configuration not stated), with 53.61%.
On to `Cc1nnc(C2CCN(C(=O)c3ccsc3)CC2)s1`, for which the INHIBITION is on record as 7.68%.
Then `O=C(COc1ccc(Cl)cc1)NCc1nncn1C1CC1`, with 24.36%; and `CNC(=O)c1sccc1N(C)S(=O)(=O)c1ccc(Cl)cc1`, with 1.37%.
As to `CC1CCN(C(=O)[C@H]2C[C@@H]3CCN(CC4CCOCC4)C[C@@H]3O2)CC1`, the INHIBITION is listed as -21.33%.
Consider `COCc1cncc2c1CCN(Cc1cnn(C)c1)C2`, for which the INHIBITION worked out at 53.98%.
The same measure for `CCc1nc(C2CCCN(C(=O)c3ccc(O)nc3)C2)no1` (configuration not stated): 9.82%; for `NC(=O)C1(CNCc2csc(-c3cccs3)n2)CCOCC1`: 36.28%.
Turning to `Cc1cccc(-c2ccc3nc(C4CCN(CC5CC5)CC4)nn3c2)c1`, the INHIBITION came out at -48.77%.
In the case of `Cc1nc(C2CCCN2CCCS(=O)(=O)N(C)C)no1` (configuration not stated), the INHIBITION was determined as 9.36%.
On to `COc1cc(NC(=O)c2cc(C)sc2C)c(C(=O)N(C)C)cc1OC`, for which the INHIBITION is 58.24%.
`COc1c(C)cnc(CNC(=O)CCOCC(C)C)c1C`: the INHIBITION was 5.17%.
For `CC(=O)N(CCc1nc(-c2cc(C(N)=O)oc2C)cs1)C(C)C`, the INHIBITION came out at 10.22%.
On to `CNC(=O)Cc1ccccc1NC(=O)C1CCN(C2CCCCC2)C1` (configuration not stated), for which the INHIBITION was -0.39%.
Turning to `Cn1cnnc1C1CCCN(C(=O)NCc2cc[nH]n2)C1` (configuration not stated), the INHIBITION was 28.65%.
Turning to `COCCNC(=O)c1nnc2ccc(N3CCOCC3)cc2n1`, the INHIBITION came to 26.54%.
Take `Cc1ccc(C(=O)N(C2CC2)C2CC(=O)NC2=O)cc1F` (configuration not stated): the INHIBITION is recorded as 59.93%.
With `CCc1ncncc1C(=O)N1CCCN(Cc2ccccc2C)CC1`, the INHIBITION is -23.42%.
On to `CC(C)NC(=O)C1CN(C(=O)c2ccccc2)CC12CCOCC2` (configuration not stated), for which the INHIBITION is given as 34.48%.
As to `CCn1cnnc1CNC(=O)N1CCOC(c2ccccc2Cl)C1` (configuration not stated), the INHIBITION is listed as 42.19%.
`CCN1CC(CN(C)c2cc(C)nc(N)n2)Oc2ccccc21` (configuration not stated): the INHIBITION came to -10.39%.
For `Cc1ccccc1-c1cc(NC(=O)NC2CC2)n(CCO)n1`, the INHIBITION amounted to 57.75%.
The same measure for `Cc1ccc(NC2CCN(C(=O)CCc3nccs3)CC2)nn1`: 3.06%.
On to `O=C(Cn1cccnc1=O)NCCc1ccc2c(c1)OCCO2`, for which the INHIBITION is reported as 0.9%.
The same measure for `O=C(Nc1cc[nH]n1)c1ccc(COCC(F)(F)F)cc1`: -20.91%; for `CC(=O)NC(C)C1=CCCN(Cc2ccc(C(=O)O)cc2)C1` (configuration not stated): 43.44%.
For `CC(=O)N(Cc1noc(C)n1)C1CCN(Cc2ncc(C(C)C)o2)C1` (configuration not stated), the INHIBITION is given as 8.06%.
As to `CC(=O)N1CCC(c2nccnc2-c2ccc(F)cc2)CC1`, the INHIBITION was 33.77%.
On to `c1ccc([C@@H]2CN(Cc3ccncc3)C[C@H]2c2cc[nH]n2)cc1`, for which the INHIBITION turned out to be 48.22%.
With `CN1CCCN(C(=O)c2cc(CN(C)CCc3ccccc3)on2)CC1`, the INHIBITION worked out at 5.28%.
With `O=C(c1cn2ccsc2n1)N1CCN(CC2CC2)[C@@H]2CS(=O)(=O)C[C@@H]21`, the INHIBITION is -18.12%.
Then `CN1CCCC1c1cccc(Cc2ccc(F)cc2)n1` (configuration not stated), with 16.32%.
The same measure for `COc1c(C)cnc(CNC(=O)CCOCc2ccccc2)c1C`: 65.76%.
Regarding `Cc1nc(Nc2nccs2)cc(C2CCCN2)n1` (configuration not stated), the INHIBITION is listed as -26.8%.
On to `CC(C)c1nnc2n1CCN(Cc1nc3c(F)cccc3[nH]1)C2`, for which the INHIBITION was 45.4%.
For `Clc1ccccc1CCN1CCN(c2ccc3nncn3n2)CC1`, the INHIBITION came out at 50.77%.
As to `O=C1CCCN1Cc1ncn2c1CN(C(=O)c1cccc(F)c1)CCC2`, the INHIBITION amounted to 21.33%.
Turning to `CCCC(=O)N1CCC2(CC1)COC2`, the INHIBITION was 54.01%.
Regarding `O=C(COCC1CC1)Nc1ncccc1O`, the INHIBITION came to 25.23%.
Take `CCn1ncc2c1NC(=O)C(C#N)C21CCCC1` (configuration not stated): the INHIBITION worked out at -12.09%.
Turning to `O=C(CC1COCCN1C(=O)c1cscn1)c1ccccc1` (configuration not stated), the INHIBITION is recorded as 5.43%.
The same measure for `CN(C)C(=O)c1cccc(CCNS(=O)(=O)c2ccccc2)c1`: 49.08%; for `CC(C)CN1CCN(C(=O)CCn2cccn2)CC1`: 0.74%; for `Cc1ncc(CNCC(=O)NCC(F)(F)F)n1-c1ccccc1`: 48.21%.
For the compound `Fc1ccc(OCCNC2CCN(Cc3ccccn3)CC2)c(F)c1`, the INHIBITION is given as -31.26%.
The same measure for `COCCC(=O)NCCCOC1CCCc2ccccc21` (configuration not stated): -15.49%; for `CCCN(CC(=O)N(C)C)C(=O)c1ccc(-c2nc(C)cs2)cc1`: -0.15%; for `O=C([C@@H]1COC[C@H]2CN(c3ccncn3)C[C@H]21)N1CCCC1`: 25.58%.
`CC(CCc1ccccc1)NC(=O)Nc1cnn(CC(N)=O)c1` (configuration not stated): the INHIBITION came to 41.72%.
Then `CN(CCc1ccccc1)Cc1cc(C(=O)N2CCCC2(C)C)no1`, with 61.89%; and `CSCC(=O)N1CCCC(CCC(=O)N(C)CCc2ccccn2)C1` (configuration not stated), with 28.62%.
As for `CC(NC(=O)NCc1cccs1)c1ccc2c(c1)CCC(=O)N2` (configuration not stated), the INHIBITION stood at 16.84%.
As for `CC(C(=O)NCc1ccnc(N2CCOCC2)c1)n1cccn1` (configuration not stated), the INHIBITION was -7.02%.
On to `CN(C)C(=O)N1CCN(C)c2ncccc2C1`, for which the INHIBITION is 47.25%.
On to `OC1CCN(Cc2c(-c3ccco3)[nH]c3ncccc23)CC1`, for which the INHIBITION is recorded as 8.09%.
Take `Cc1noc(CN(C)CC2CCCN(CCc3ccc(Cl)cc3)C2)n1` (configuration not stated): the INHIBITION was determined as 35.26%.
In the case of `COc1cc(C(=O)N(C2CC2)C2CC(=O)NC2=O)ccc1C` (configuration not stated), the INHIBITION is reported as 11.18%.
As to `CCc1ccccc1N1CC(c2nnc(N)s2)CC1=O` (configuration not stated), the INHIBITION is on record as 51.78%.
`Cc1nc(C2CCCN(C(=O)c3ccc(OCC4CC4)nc3)C2)no1` (configuration not stated): the INHIBITION is 28.65%.
On to `CC(C)(C)n1cc(CNc2ccc(CNS(C)(=O)=O)cc2)cn1`, for which the INHIBITION is 38.49%.
The same measure for `O=C1OCCN1Cc1ncnn1Cc1c(F)cccc1Cl`: 59.94%; for `Cc1cnn(CC2CN(Cc3nnc(C(C)C)o3)CCO2)c1` (configuration not stated): -11.91%; for `CCn1cnnc1Cn1cccc(C(F)(F)F)c1=O`: 62.01%.
In the case of `Cn1ncc2c(N[C@@H]3C[C@H]4CC[C@@H]3C4)nc(-c3ccncc3)nc21`, the INHIBITION stood at 67.85%.
For the compound `CCCNc1cc(-c2c[nH]nc2C2CCN(C(=O)C3CCC3)C2)ccn1` (configuration not stated), the INHIBITION amounted to 87.38%.
For the compound `c1ccc(CCN2CCN(c3ccc4nncn4n3)CC2)nc1`, the INHIBITION is listed as -59.79%.
As for `Cc1cccc(C(=O)NC(C)CN2CCCC2=O)n1` (configuration not stated), the INHIBITION was found to be 5.91%.
As for `Cn1nc(C(=O)N2CCOCC2)cc1C(=O)Nc1c(Cl)cccc1Cl`, the INHIBITION is 13.45%.
As for `CC1CCN(C(=O)CN2CCC(c3n[nH]c(C4CC4)n3)CC2)CC1`, the INHIBITION is given as -35.26%.
Take `COc1cc(N2CCC3(CC2)CCN(c2cccnc2)C3=O)ncn1`: the INHIBITION is recorded as 2.72%.
`COc1ccc(C(=O)N2CCCCC2c2ccccn2)c(OC)n1` (configuration not stated): the INHIBITION was determined as 21.05%.
The same measure for `COc1cccc(CNC(=O)CN2CCCC(Cn3cncn3)C2)c1` (configuration not stated): -0.76%; for `Cc1nnc(NC(=O)NCc2ccc(OC3CCCC3)nc2)s1`: 12.74%; for `CCN1C(=O)CO[C@@H]2CN(C(=O)C3CCOCC3)C[C@H]21`: 18.31%.
With `COc1ccc(N(c2ccc(OC)cc2)c2ccc(C(=O)O)s2)cc1`, the INHIBITION is reported as 14.95%.
The same measure for `CC1c2ncc(COCC3CC3)n2CCN1C(=O)c1ccnn1C` (configuration not stated): 21.67%; for `Cc1cc(NC(=O)NCC(C(C)C)N2CCOCC2)n(C)n1` (configuration not stated): 11.63%.
In the case of `CN(Cc1cccnc1)C[C@H]1OC[C@@H]2CCN(C(=O)C3CC3)C[C@@H]21`, the INHIBITION was 8.62%.
With `CC(CCN1CCC(n2cc(CCO)nn2)CC1)c1ccccc1` (configuration not stated), the INHIBITION is on record as 30.89%.
For `Cc1ccc(CN2CCC(n3cc(CN4CCC(O)CC4)nn3)CC2)s1`, the INHIBITION is 35.7%.
Then `Cc1cccc(CN2CCC(n3cc(CCO)nn3)CC2)c1C`, with 55.36%; and `Cc1nc(C2CCCN2C(=O)c2cc3c(s2)CCC3)no1` (configuration not stated), with 16.89%.

The record behind these values is ChEMBL document CHEMBL4513216, “Probing the Open Global Health Chemical Diversity Library for Multistage-Active Starting Points for Next-Generation Antimalarials” (ACS Infect Dis, 2020).
